Calls of active or inactive are those of the source. How the source made its calls: active means hit-call score of the fitted dose curve at least 0.9, where 1 is the maximum; inactive means score below 0.9.
target: Transcription factor E2F1 (Homo sapiens) (UniProt Q01094); test: ATG_E2F_CIS: Attagene CIS-FACTORIAL HepG2 Assay for human E2F Transcription Factor 1 (AID 2282935); settings: HepG2 Attagene cis-reporter, E2F reporter RNA transcripts; actives raise or lower the signal
Description: ATG_CIS is a cell-based, multiplexed-readout assay that uses HepG2, a human liver cell line, with measurements taken at 24 hours after chemical dosing in a 24-well plate.ATG_E2F_CIS is one of 52 assay component(s) measured or calculated from the ATG_CIS assay. It is designed to make measurements of mRNA induction, a form of inducible reporter, as detected with fluorescence intensity signals by Reverse transcription polymerase chain reaction (RT-PCR) and Capillary electrophoresis technology.Data from the assay component ATG_E2F_CIS was analyzed into 1 assay endpoint. This assay endpoint, ATG_E2F_CIS, was analyzed with bidirectional fitting relative to DMSO as the negative control and baseline of activity. Using a type of inducible reporter, measures of mRNA for gain or loss-of-signal activity can be used to understand the reporter gene at the transcription factor-level as they relate to the gene E2F1. Furthermore, this assay endpoint can be referred to as a primary readout, because this assay has produced multiple assay endpoints where this one serves a reporter gene function. To generalize the intended target to other relatable targets, this assay endpoint is annotated to the dna binding intended target family, where the subfamily is E2F transcription factor.
Human liver HepG2 cells are transiently transfected with multiple reporter transcription units (MRTUs) in 6-well plates using FuGene 6 reagent (Roche; 3 ml FuGene/1 mg DNA). The MRTU constructs are regulated by a cis-regulating element (promoter). […] A major difference between the CIS and TRANS system is that in CIS activities of endogenous TFs are measured, whereas the TRANS assay evaluates changes in activities of exogenous, chimeric NR-Gal4 proteins. […] At the end of 24 hour incubation, total RNA was isolated using TriZol reagent (Invitrogen). The isolated RNA is then reverse-transcribed using oligo(dT) primer and Mo-MLV reverse transcriptase (Invitrogen) with DNAse I (Ambion) treatment for 30 min. The one-tenth of the produced cDNA was amplified by PCR using Taq DNA polymerase (Invitrogen) and two reporter sequence-specific primers. The PCR products were fluorescently labeled by primer extension with 6-arboxyfluorescein (6-FAM) 5'-labeled reporter sequence-specific primer (2 min at 95 C, 20 s at 68 C and 10 min at 72 C) and these products were digested with 5U of HpaI (New England Biolabs) for 2h at 37 C. The fragments were purified using Qiaquick PCR columns (Qiagen), analyzed on an ABI 3130xL genetic analyzer (Applied Biosystems) with peak positions identified by using a set of X-rhodamine (ROX)-labeled MapMarker1000 molecular weight standards (BioVentures). The raw capillary electrophoresis data was processed using Attagraph software (Attagene).

Transcription factor E2F1 (Homo sapiens), sequence (Q01094 whole entry, looked up): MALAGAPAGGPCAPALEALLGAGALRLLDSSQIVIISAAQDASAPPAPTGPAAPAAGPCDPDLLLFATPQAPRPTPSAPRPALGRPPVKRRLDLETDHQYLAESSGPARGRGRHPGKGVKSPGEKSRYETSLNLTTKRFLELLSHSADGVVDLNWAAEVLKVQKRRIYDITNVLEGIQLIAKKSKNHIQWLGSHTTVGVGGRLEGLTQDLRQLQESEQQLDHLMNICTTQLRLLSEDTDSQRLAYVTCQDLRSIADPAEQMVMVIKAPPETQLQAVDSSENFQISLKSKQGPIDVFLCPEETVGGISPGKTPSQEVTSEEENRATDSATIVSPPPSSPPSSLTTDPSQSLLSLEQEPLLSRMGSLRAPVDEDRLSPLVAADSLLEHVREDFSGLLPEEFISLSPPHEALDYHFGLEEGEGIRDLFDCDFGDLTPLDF

SMILES | outcome | AC50
CN(C)CCOc1ccc(/C(=C(/CCCl)c2ccccc2)c2ccccc2)cc1 | inactive | –
O=C1OC(=O)c2c(Br)c(Br)c(Br)c(Br)c21 | inactive | –
NCC1CCCC(CN)C1 (stereo not given) | inactive | –
c1ccc2cc(Nc3ccc(Nc4ccc5ccccc5c4)cc3)ccc2c1 | inactive | –
COS(=O)(=O)O | inactive | –
O=C1NC2NC(=O)NC2N1 (stereo not given) | inactive | –
C=C(C)[C@H]1CC=C(C)C(=O)C1 | inactive | –
CCCCCC(C=O)=Cc1ccccc1 | inactive | –
CC1(C)C(=O)N(Cl)C(=O)N1Br | inactive | –
C=C(C)C1CC=C(C)C(=O)C1 (stereo not given) | inactive | –
O=C(O)c1cc(C(=O)O)cc([N+](=O)[O-])c1 | inactive | –
CCCCCCCCCCCC(=O)OCC(O)CO (stereo not given) | inactive | –
O=C1OC[C@H](Cc2cccc(O)c2)[C@H]1Cc1cccc(O)c1 | inactive | –
Cc1[nH]c(=O)c(C#N)cc1-c1ccncc1 | inactive | –
CS(=O)(=O)c1ccc(C2=C(c3ccccc3)C(=O)OC2)cc1 | inactive | –
OCc1cccc(Oc2ccccc2)c1 | inactive | –
CCCCCC(=O)CC | inactive | –
CC1(C)C2=CCCC(C)(C)[C@]23CC[C@H]1C3 | inactive | –
C=C(C)[C@@H]1CC=C(C)C(=O)C1 | inactive | –
CN(C)CCOC(C)(c1ccccc1)c1ccccn1 (stereo not given) | inactive | –

SMILES | outcome | AC50
CCCCC(CC)COC(C)=O (stereo not given) | inactive | –
COC(=O)c1cccnc1 | inactive | –
CN(C)C(=O)Nc1ccc(Oc2ccc(Cl)cc2)cc1 | inactive | –
CC(=O)O[C@@H]1C[C@@H]2CC[C@@]1(C)C2(C)C | inactive | –
COc1ccc(COC(C)=O)cc1 | inactive | –
CCCCCCCCC=CCCCCCCCC1=NCCN1CCO | – | 26.1 µM (active)
CC(C)(C)CC(C)(C)c1ccc(OCCOCC[N+](C)(C)Cc2ccccc2)cc1 | inactive | –
CC(O)C1CCCCC1 (stereo not given) | inactive | –
CCCCC(CC)COC(=O)c1ccc(O)cc1 (stereo not given) | inactive | –
CCCCCc1ccco1 | inactive | –
O=C1CCCC=CCCCCCCCCCC1 | inactive | –
CC(C)(C)OC(=O)c1ccc(O)cc1 | inactive | –
COC(=O)Nc1ccc(Cl)c(Cl)c1 | inactive | –
Nc1ccc(NCCO)c([N+](=O)[O-])c1 | inactive | –
CCC(=O)O[C@@H]1C[C@H]2CC[C@]1(C)C2(C)C | inactive | –
CCCCCCCCCCCCCC(=O)OCC(O)CO (stereo not given) | inactive | –
CN1CCOCC1 | inactive | –
COc1ccccc1N=Nc1c(S(=O)(=O)O)cc2cc(S(=O)(=O)O)cc(NC(C)=O)c2c1O | inactive | –
COC(C)(C)CC(C)=O | inactive | –
CCCOCCO | inactive | –
